A selection: hits, their analogues and other compounds. The true share with any hit is near 10%.
GLS inhibitor = blocks human kidney-isoform glutaminase activity; GLS enzymatic activity, qHTS titration; Potency, µM (highest dose often 45.5 µM), usual class: inhibitors; 410,000 tested, 0.21% active; AID 624170
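Coupled fluorescence readout: glutamate oxidase/HRP/Amplex Red detect glutamate formed by hKGA from L-glutamine (1 mM solution added). Buffer 45 mM KH2PO4 pH 8.2, 0.02% Tween-20; reads at t0 and 30 min RT.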
HP1b chromo inh = blocks HP1-beta chromodomain binding to methylated histone tails. Potency, µM (series often up to 114 µM), hits mostly inhibitors. 390,000 tested, 0.56% active. AlphaScreen HP1-beta / biotin-H3K9me3 peptide binding. AID 540317; further: nearly all actives have a fitted effect of over 70% in size
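AlphaScreen: HP1-beta (50 nM) preformed 30 min with biotin-H3(1-18)K9me3 peptide (50 nM) in PBS pH 7.4, 0.01% Tween-20. Compound added for 30 min at RT, then streptavidin donor/nickel chelate acceptor beads (10 ug/mL) for 30 min.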
JMJD2A Tudor inh = inhibitors of human JMJD2A Tudor domain | O75164 | AlphaScreen JMJD2A-Tudor / H3K4me3 peptide binding | Potency, µM (titrated, usually from 114 µM), actives largely listed as inhibitors | 390,000 tested, 4.4% active | AID 504339; further: nearly all actives have a fitted effect of over 50% in size
G9a block = G9a (human) methyltransferase inhibition; Q96KQ7; G9a H3K9 monomethylation, AlphaScreen, 2 h; Potency, µM (titrated, usually from 102 µM), actives largely listed as inhibitors; 350,000 tested, 8.8% active; further: nearly all actives have a fitted effect of over 75% in size
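G9a (20 nM) was preincubated 15 min with compound, then reacted 2 h at room temperature with 500 nM biotin-H3K9 peptide and 20 µM SAM. Monomethyl-H3K9 detected by AlphaScreen using anti-H3K9me1 antibody.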
BAZ2B inh = blocks human BAZ2B; AlphaScreen BAZ2B-H3K14Ac peptide displacement; Potency, µM (series often up to 114 µM), actives largely listed as inhibitors; 360,000 tested, 4.4% active; AID 504333; further: nearly all actives have a fitted effect of over 60% in size
Target sequence (Q9UIF8 whole entry, looked up): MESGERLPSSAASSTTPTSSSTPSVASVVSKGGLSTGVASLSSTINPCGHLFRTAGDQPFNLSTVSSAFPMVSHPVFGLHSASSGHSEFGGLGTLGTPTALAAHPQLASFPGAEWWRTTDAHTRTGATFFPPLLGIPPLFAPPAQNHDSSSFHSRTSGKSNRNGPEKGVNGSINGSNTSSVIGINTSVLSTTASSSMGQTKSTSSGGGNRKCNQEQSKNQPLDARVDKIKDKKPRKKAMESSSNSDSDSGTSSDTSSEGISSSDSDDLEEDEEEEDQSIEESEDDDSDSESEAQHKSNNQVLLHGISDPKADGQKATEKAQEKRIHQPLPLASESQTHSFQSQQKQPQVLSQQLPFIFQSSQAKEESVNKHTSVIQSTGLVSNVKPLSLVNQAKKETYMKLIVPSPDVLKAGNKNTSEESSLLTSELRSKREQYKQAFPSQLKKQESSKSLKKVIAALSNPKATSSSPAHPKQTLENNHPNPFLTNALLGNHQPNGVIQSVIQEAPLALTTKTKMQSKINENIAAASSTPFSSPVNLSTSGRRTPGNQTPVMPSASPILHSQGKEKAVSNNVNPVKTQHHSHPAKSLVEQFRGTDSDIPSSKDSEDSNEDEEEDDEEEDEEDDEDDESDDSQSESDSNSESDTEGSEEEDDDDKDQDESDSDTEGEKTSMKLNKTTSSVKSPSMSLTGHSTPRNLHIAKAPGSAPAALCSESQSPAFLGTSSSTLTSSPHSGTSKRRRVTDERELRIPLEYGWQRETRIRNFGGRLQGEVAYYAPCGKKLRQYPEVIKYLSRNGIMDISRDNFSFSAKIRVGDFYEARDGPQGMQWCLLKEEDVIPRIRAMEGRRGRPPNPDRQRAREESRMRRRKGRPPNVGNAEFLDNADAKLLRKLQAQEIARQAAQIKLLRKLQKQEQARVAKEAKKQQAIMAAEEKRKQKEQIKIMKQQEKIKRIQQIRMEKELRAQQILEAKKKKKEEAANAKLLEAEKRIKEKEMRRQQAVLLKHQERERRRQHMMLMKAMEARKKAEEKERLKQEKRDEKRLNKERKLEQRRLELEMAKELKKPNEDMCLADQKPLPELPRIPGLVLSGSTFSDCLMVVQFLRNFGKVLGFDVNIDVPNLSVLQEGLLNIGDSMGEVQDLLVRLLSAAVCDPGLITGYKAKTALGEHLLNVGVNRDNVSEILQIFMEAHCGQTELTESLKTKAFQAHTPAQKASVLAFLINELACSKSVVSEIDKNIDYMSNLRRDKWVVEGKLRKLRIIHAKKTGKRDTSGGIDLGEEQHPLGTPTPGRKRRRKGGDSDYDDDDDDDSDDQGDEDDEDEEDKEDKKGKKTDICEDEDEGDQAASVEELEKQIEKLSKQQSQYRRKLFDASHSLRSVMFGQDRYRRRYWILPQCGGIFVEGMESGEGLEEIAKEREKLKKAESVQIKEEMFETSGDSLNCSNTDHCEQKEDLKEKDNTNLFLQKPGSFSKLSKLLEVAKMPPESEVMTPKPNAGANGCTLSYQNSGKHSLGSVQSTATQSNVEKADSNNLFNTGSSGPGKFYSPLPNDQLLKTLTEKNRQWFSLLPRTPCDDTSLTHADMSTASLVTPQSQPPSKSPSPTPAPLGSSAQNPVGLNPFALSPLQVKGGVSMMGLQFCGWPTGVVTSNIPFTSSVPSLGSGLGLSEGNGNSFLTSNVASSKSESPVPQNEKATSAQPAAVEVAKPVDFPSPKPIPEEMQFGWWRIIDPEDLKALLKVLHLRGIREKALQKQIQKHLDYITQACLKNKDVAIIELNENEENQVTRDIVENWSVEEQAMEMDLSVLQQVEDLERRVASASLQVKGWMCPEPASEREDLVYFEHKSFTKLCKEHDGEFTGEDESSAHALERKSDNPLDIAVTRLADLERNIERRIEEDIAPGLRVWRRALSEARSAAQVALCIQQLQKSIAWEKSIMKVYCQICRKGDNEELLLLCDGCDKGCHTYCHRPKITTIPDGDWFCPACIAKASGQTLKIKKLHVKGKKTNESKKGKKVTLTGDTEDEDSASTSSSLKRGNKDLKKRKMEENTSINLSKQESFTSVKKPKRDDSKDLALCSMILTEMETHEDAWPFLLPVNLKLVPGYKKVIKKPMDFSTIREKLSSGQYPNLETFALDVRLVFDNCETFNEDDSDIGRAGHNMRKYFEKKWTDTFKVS
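Protein-peptide AlphaScreen: BAZ2B 50 nM, b-H3K14Ac 50 nM, 1x PBS pH 7.4 + 0.01% Tween-20. Preincubation 30 min RT; cpd 30 min RT (top 110 uM); beads 20 min RT, light-protected.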
Each line names hits and unclear results; the compound was inactive in the other large screens; ! = a repeat was not active. The call rests on the fitted dose curve; in most records, active means well fitted curve in the direction sought with a large enough effect; inconclusive means small, poorly fitted or top-dose-only effect, or another doubt; inactive means no such curve, though single readings can be large; an effect the other way counts as inactive or inconclusive.

CCOP(=O)(OCC)/C(=N/OC(=O)c1ccc(Cl)cc1Cl)C(N)=O	G9a block 50.1µM
CC(=O)OC1CC(OC2C(O)CC(OC3C(O)CC(O[C@H]4CC[C@]5(C)C6CC[C@]7(C)[C@@H](C8=CC(=O)OC8)[C@@H](O)C[C@]7(O)[C@@H]6CC[C@@H]5C4)OC3C)OC2C)OC(C)C1OC1OC(CO)C(O)C(O)C1O (some centres undefined)	none (no result: HP1b chromo inh, JMJD2A Tudor inh, G9a block, BAZ2B inh)
COCOC1CCC2C3CCC4=CC(=O)CCC4=C3C=CC12C (centres undefined)	HP1b chromo inh inconclusive, JMJD2A Tudor inh 79.4µM (no result: G9a block, BAZ2B inh)
Cc1cccc(-n2c(C)n[nH]c2=S)c1C	JMJD2A Tudor inh 45µM, G9a block inconclusive
CC(N)C(=O)NC1C2C(=C(O)CC(O)C2O)C(=O)OC1(C)C(Cl)Cl (centres undefined)	JMJD2A Tudor inh 25µM (no result: G9a block, BAZ2B inh)
O=c1c2ccccc2nc(/C=C\c2ccc(F)cc2)n1-c1ccccc1F	none
Cc1cc(Oc2cc(NN3CCCCC3)c([N+](=O)[O-])cc2[N+](=O)[O-])ccc1[N+](=O)[O-]	JMJD2A Tudor inh 17.8µM, G9a block 7.08µM, BAZ2B inh 50.1µM
CC(C)(C)C(=O)O[C@H]1CC[C@@]2(C)C(=CC(=O)C3C2CC[C@]2(C)C(=O)[C@@H](F)CC32)C1 (some centres undefined)	none (no result: G9a block, BAZ2B inh)
NNCc1ccccc1	JMJD2A Tudor inh 20µM (no result: BAZ2B inh)
O=C1NC(=O)C(Sc2ccccc2[N+](=O)[O-])C(=O)N1	HP1b chromo inh inconclusive, JMJD2A Tudor inh 28.2µM, G9a block 2.82µM, BAZ2B inh 50.1µM
COc1ccc(/C=C2\C(=O)NC(=S)N(C)C2=O)cc1C	HP1b chromo inh 8.91µM, JMJD2A Tudor inh 3.98µM, BAZ2B inh inconclusive (no result: G9a block)
CCC1CC2CC3c4[nH]c5ccc(OC)cc5c4CCN(C2)C13 (centres undefined)	none (no result: HP1b chromo inh, JMJD2A Tudor inh, G9a block, BAZ2B inh)
COc1ccc(-c2noc(CN3C(=O)c4ccccc4C3=O)n2)cc1	G9a block inconclusive
COC(=O)C1=C(c2ccc(-c3ccccc3)c(F)c2)C[C@@H]2CC[C@H]1N2C(=O)NCC1CC1	none
Cc1ccc2c(c1)C1CN(C)CCC1N2C(=O)c1ccc(Br)o1 (centres undefined)	G9a block 79µM
O=C1NC(=O)C2(Cc3ccccc3N3CCCC32)C(=O)N1c1ccccc1 (centres undefined)	G9a block 28.2µM
Cc1cccc(N2C(=O)NC(=O)/C(=C/c3ccc([N+](=O)[O-])o3)C2=O)c1	GLS inhibitor 7.1µM, HP1b chromo inh inconclusive, JMJD2A Tudor inh 20µM, G9a block inconclusive, BAZ2B inh 22µM
CC(=O)O[C@H]1C[C@H](O[C@H]2[C@@H](O)CC(O[C@H]3[C@@H](O)C[C@H](O[C@H]4CC[C@@]5(C)[C@H](CC[C@@H]6[C@@H]5CC[C@]5(C)[C@@H](C7=CC(=O)OC7)CC[C@]65O)C4)O[C@@H]3C)O[C@@H]2C)O[C@H](C)[C@H]1O[C@@H]1O[C@H](CO)[C@@H](O)[C@H](O)[C@H]1O (some centres undefined)	none (no result: HP1b chromo inh, JMJD2A Tudor inh, BAZ2B inh)
COC(=O)c1ccccc1OC(=O)c1ccc(Br)o1	none
O=C1NC(=O)C2(Cc3ccccc3N3CCCC32)C(=O)N1 (centres undefined)	G9a block 50.1µM
O=C1NC(=S)N(c2ccc(F)cc2)C(=O)/C1=C\c1ccoc1	HP1b chromo inh 5.6µM, JMJD2A Tudor inh 3.2µM, G9a block 7.9µM, BAZ2B inh 14µM
O=C1NC(=S)N(c2ccc(F)cc2)C(=O)/C1=C/c1ccco1	G9a block inconclusive, BAZ2B inh 1.8µM (no result: GLS inhibitor, HP1b chromo inh, JMJD2A Tudor inh)
Cc1[nH]c2c(C(F)(F)F)cccc2c1CCN	BAZ2B inh inconclusive
CC(=O)O[C@H]1[C@H]2[C@@H](OC(=O)Cc3ccccc3)[C@@H](C)C[C@]2(OC(C)=O)C(=O)/C(C)=C/[C@@H]2[C@H](CC[C@@]13CO3)C2(C)C	none (no result: GLS inhibitor, HP1b chromo inh, JMJD2A Tudor inh, BAZ2B inh)
COc1cc(/C=C2\C(=O)NC(=O)N(c3ccccc3)C2=O)cc(OC)c1O	G9a block inconclusive, BAZ2B inh inconclusive
CN1C(=O)N(C)C(=O)C2(Cc3cc(NC(=O)c4ccccc4)ccc3N3CCCC32)C1=O (centres undefined)	G9a block 31.6µM
O=C(CN1C(=O)CN=C(c2ccccc2)c2ccccc21)NCc1ccco1	G9a block inconclusive, BAZ2B inh inconclusive
O=c1c2ccccc2nc(/C=C/c2ccccc2F)n1-c1cccc(O)c1	none
CN1C(=O)/C(=C/c2ccc(N3CCCCCC3)o2)C(=O)NC1=S	G9a block inconclusive, BAZ2B inh inconclusive
O=C(Nc1ccc(Cl)cc1)O/N=C(\c1ccccc1)c1ccccn1	JMJD2A Tudor inh 10µM, G9a block inconclusive, BAZ2B inh 14µM
Cc1nn(CCC#N)c2c1P(=S)(N1CCCC1)OC(c1ccc(F)cc1)=N2 (centres undefined)	GLS inhibitor inconclusive, HP1b chromo inh 14µM, JMJD2A Tudor inh inconclusive, G9a block 16µM, BAZ2B inh inconclusive
CCCCn1c(O)c(C=NC2CCCCC2N)c(=O)[nH]c1=O (centres undefined)	G9a block 4µM, BAZ2B inh inconclusive
COc1ccc(-n2c(/C=C/c3ccc(O)c(O)c3)nc3ccccc3c2=O)cc1	JMJD2A Tudor inh inconclusive, G9a block 31.6µM, BAZ2B inh inconclusive

Source: PubChem (National Center for Advancing Translational Sciences (NCATS))
